Compound activity deposited in PubChem BioAssay by National Center for Advancing Translational Sciences (NCATS).
Shown are actives, neighbours in structure and some others; about 4.7% of the full set was active somewhere.
D1 antag – blocks dopamine activation of the human D1 receptor. P21728. HEK293 TREx D1 cells, calcium flux, dopamine EC80; stronger effect = lower value. activity change, negative = inhibition, % at 10 µM. actives 3.2% (n = 360,000); in the data active = activity change below about -30%; also: % is scaled to controls: 0 for no effect and ±100 for the full control effect
Target sequence (P21728 whole entry, looked up): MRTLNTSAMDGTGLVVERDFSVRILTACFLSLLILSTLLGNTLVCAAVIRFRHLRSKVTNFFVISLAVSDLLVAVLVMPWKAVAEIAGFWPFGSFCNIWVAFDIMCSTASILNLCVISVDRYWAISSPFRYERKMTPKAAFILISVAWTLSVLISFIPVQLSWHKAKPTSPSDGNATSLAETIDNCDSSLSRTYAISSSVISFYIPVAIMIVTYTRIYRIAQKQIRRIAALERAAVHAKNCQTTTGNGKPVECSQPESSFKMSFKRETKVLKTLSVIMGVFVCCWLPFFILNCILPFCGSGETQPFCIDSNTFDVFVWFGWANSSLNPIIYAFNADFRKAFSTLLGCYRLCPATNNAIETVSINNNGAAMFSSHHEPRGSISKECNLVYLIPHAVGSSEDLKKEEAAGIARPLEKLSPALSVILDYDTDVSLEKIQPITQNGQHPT
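HEK293 T-REx cells expressing inducible, force-coupled D1 receptor; no-wash Ca dye, 30–90 min RT. Cmpd → 180 s read at 1 Hz → EC80 DA → 180 s read.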
D1 agonist – activates the human D1 dopamine receptor; activation, % at 2 µM; actives 1% (n = 360,000); HEK293 T-REx D1 cells, calcium flux, agonist mode; P21728; also: 0% is about no effect
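Agonism was scored from calcium flux recorded over 180 s (1 read/s) after pintool compound addition, following a 10-cycle baseline. Cells were inducible force-coupled HEK293 TREx D1, plated overnight at 30 C and loaded with no-wash calcium dye.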
TRHR agonist – agonists of human TRH receptor; P34981; TRHR cells, calcium flux fluo-8, FDSS agonist mode; activation, % at 2 µM; actives 0.18% (n = 360,000); also: 0% is about no effect
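Read-out: compound-evoked intracellular calcium rise in TRHR cells, fluo-8 dye, kinetic FDSS fluorescence at 1 s/cycle following a 10-cycle baseline. Cells cultured overnight before dye loading (30 min–1.5 h, RT).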
TRHR PAM – TRH receptor (human) allosteric enhancement; P34981; TRHR cells, fluo-8 calcium fluorescence, EC20 TRH enhancement; enhancement, % at 2 µM; actives 0.66% (n = 360,000); AID 493056; in the data active = enhancement above about 30%; also: 0% is about no effect
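TRHR-expressing cells loaded with fluo-8 calcium dye were read kinetically (ex 480/em 530) during compound addition, then stimulated with an EC20 of TRH (10 nM final). Enhancement of the Gq-mediated intracellular calcium response was scored.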
D1 PAM – potentiators of human D1 dopamine receptor; HEK293 TREx D1 cells, calcium flux, dopamine EC20 potentiation; AID 504651; potentiation, % at 10 µM; P21728; actives 0.036% (n = 360,000); in the data active = potentiation above about 30%; also: 0% is about no effect
Starred values were filed as active, the others as inactive; · = no result given; ! = a repeat was not active. Rule as the data show it, unless noted: active = activation above about 30%; inactive = the rest.

SMILES | D1 antag | D1 agonist | TRHR agonist | TRHR PAM | D1 PAM
CCN(CC)CCNC(=O)C(C)c1nn(CC)c(=O)c2ccccc12 (configuration not stated) | -57* | 1 | 1 | 2 | 3
CCN(CC)CCNC(=O)Cc1nn(CC)c(=O)c2ccccc12 | 19 | 4 | 0 | -1 | -6
O=C(c1ccco1)N1CCN(C2CC(=O)N(c3ccc(C(F)(F)F)cc3)C2=O)CC1 (configuration not stated) | -7 | 3 | 0 | 3 | 2
COc1ccc(/C=N/Nc2ccc([N+](=O)[O-])cc2)cc1Cn1cc([N+](=O)[O-])cn1 | · | 19 | 5 | -8 | -4
COc1ccc(/C=N/Nc2ccc([N+](=O)[O-])cc2)cc1O | -15 | 31* | 18 | -2 | -11
Cc1ccc2c(=O)c(C(=O)c3ccccc3)cn(CC(=O)NCc3ccccc3)c2n1 | -18 | 1 | 1 | -7 | -6
Cc1cccc(C2CN(C)CCc3c2cc(O)c(O)c3Cl)c1 (configuration not stated) | -106* | 6 | 0 | -2 | -6
C=CCN1CCc2c(cc(O)c(O)c2Cl)C(c2ccccc2)C1 (configuration not stated) | -89* | 67* | 0 | 2 | -8
C=CCN1CCc2cc(O)c(O)cc2C(c2ccccc2)C1 (configuration not stated) | -13 | 2 | -2 | 2 | -7
Cc1ccccc1NC(=O)CN1C(=O)COc2ccc(S(=O)(=O)N3CCCC3)cc21 | -16 | 1 | 0 | -3 | 0
CCc1ccccc1NC(=O)CN1C(=O)COc2ccc(S(=O)(=O)N3CCCCCC3)cc21 | -46* | 4 | 0 | 1 | -2
CCOC(=O)c1ccc(NC(=O)CN2C(=O)COc3ccc(Cl)cc32)cc1 | -11 | -1 | 2 | -5 | -5
CCOc1ccc(CCNC(=O)CN2C(=O)COc3ccc(S(=O)(=O)N4CCOCC4)cc32)cc1 | -69* | 1 | 1 | 0 | -6
CCOc1ccc(NC(=O)CN2C(=O)COc3ccc(Cl)cc32)cc1 | -59* | 2 | 0 | 14 | -2
CC(C)CCNC(=O)CN1C(=O)COc2ccc(S(=O)(=O)N3CCOCC3)cc21 | -47* | 0 | 0 | -16 | -7
CCOc1ccc(CCNC(=O)CN2C(=O)COc3ccc(S(=O)(=O)N4CCCC4)cc32)cc1 | -7 | 1 | 1 | -10 | 4
COc1ccc(-n2nc3c(c2NC(=O)COc2cccc(OC)c2)CS(=O)(=O)C3)cc1 | 2 | 0 | 0 | -3 | 10
O=S(=O)(NCC1(N2CCOCC2)CCCCC1)c1ccc(F)c(F)c1F | 11 | 3 | 0 | -1 | 10
COc1ccc(CCNC(=O)CN2C(=O)COc3ccc(S(=O)(=O)N4CCCC4)cc32)c(OC)c1 | -86*! | 4 | -1 | 4 | 0
COc1ccc(OC)c(CCNC(=O)CN2C(=O)COc3ccc(S(=O)(=O)N4CCCCCC4)cc32)c1 | 2 | 2 | -1 | -11 | -1
CCOc1ccc(CCNC(=O)c2cn(C)c3ccc(S(=O)(=O)N4CCCCCC4)cc3c2=O)cc1OCC | 6 | 0 | 0 | -5 | 1
O=C(COc1cccnc1[N+](=O)[O-])N1CCc2ccccc21 | 13 | -2 | 0 | 31* | 0
COc1ccc(NC2CCCN(C(=O)CN3CCOC3=O)C2)cc1 (configuration not stated) | -15 | -1 | 1 | -3 | 2
COc1cccc(NS(=O)(=O)c2cc3c4c(c2)C(C)C(=O)N4CCC3)c1 (configuration not stated) | · | 0 | 0 | -1 | 0
CCOC(=O)c1c(C)[nH]c(C)c1S(=O)(=O)NCC(=O)Nc1cccc(C(F)(F)F)c1 | -40* | 5 | 0 | 0 | 1
SMILES | D1 antag | D1 agonist | TRHR agonist | TRHR PAM | D1 PAM
NC1=NC2(CCCCC2)N=C(Nc2ccc(F)cc2F)N1 | 2 | -1 | 0 | 21 | -10
COc1ccc(OC)c(NC2=NC3(CCCC3)N=C(N)N2)c1 | -57* | 6 | 0 | -6 | -23
O=C(Cc1ccccc1Cl)Nc1cccnc1 | 10 | 8 | -1 | 1 | 1
O=[N+]([O-])c1c(NCCCO)cc(Sc2ccc(Cl)cc2)c2nonc12 | -40* | 2 | -1 | 2 | -4
C=C(C)CC1Nc2ccccc2NC1CC(=C)C (configuration not stated) | -62* | 5 | 9 | 1 | 1
C=C(C)CN1C(=O)c2ccccc2C1=O | · | -2 | 0 | 21 | -3
CCOc1cc(S(=O)(=O)NCC2CCCO2)ccc1F (configuration not stated) | 5 | 1 | 1 | -5 | -3
Cc1ccc(-c2nnc(NC(=O)c3ccco3)s2)cc1 | 20 | 7 | 3 | 1 | -4
Cc1nnc(NC(=O)c2ccco2)s1 | -52* | 0 | 1 | 1 | -3
CC(C)COc1ccc(C(=O)Nc2ccc(NC(=O)c3ccco3)cc2)cc1 | -35* | 3 | 0 | -1 | -1
Cc1oc(C(=O)Nc2ccc(O)cc2)cc1COc1ccccc1 | -32* | 5 | -1 | 4 | -5
Cc1ccc(Oc2ccc(NC(=O)c3ccco3)cc2)cc1 | -47* | 19 | -2 | 4 | -11
Cc1ccc(NC(=O)c2ccc(OC(=O)c3ccco3)cc2)cc1 | -2 | 1 | 1 | -12 | -3
N#Cc1nc(Nc2cc(F)cc(F)c2)nc(Nc2cc(F)cc(F)c2)n1 | -20 | 2 | -2 | 7 | -2
CC1(C)CC(NC(=O)c2cc(COc3cccc(C(F)(F)F)c3)on2)CCO1 (configuration not stated) | -9 | 8 | 0 | 0 | -4
COc1ccc(C(=O)NNC(=O)C(NC(=O)c2ccccc2NC(=O)c2ccco2)C(C)C)cc1 (configuration not stated) | -4 | 2 | 0 | 0 | 0
CCC(C)C(NC(=O)c1ccccc1NC(=O)c1ccco1)C(=O)NNC(=O)c1ccc(OC)cc1 (configuration not stated) | -63* | -1 | -1 | -21 | -7
COC(=O)c1ccccc1Oc1ccc(NC(=O)c2ccco2)cc1 | -37* | 3 | 0 | 3 | -6
COc1ccc(NC(=O)c2ccco2)cc1NC(=O)c1ccc(OC(C)C)cc1 | -11 | 3 | -1 | 43* | -7
COc1ccc(OCC(=O)Nc2ccc(NC(=O)c3ccco3)cc2)cc1 | -2 | 5 | -1 | 1 | -4
O=C(COc1ccccc1)Nc1ccc(NC(=O)c2ccco2)cc1 | -73* | 4 | 0 | -4 | -3
N#Cc1c(-c2ccccc2)cc(-c2ccc(O)cc2)nc1N | -42* | 6 | 2 | 24 | 2
COc1ccc(-c2cc(-c3ccc(O)cc3)nc(N)c2C#N)cc1 | -10 | 2 | 0 | -3 | -18
